From PubChem
KB-3-1 cytotox: kills parental KB-3-1 adenocarcinoma cells; KB-3-1 viability, CellTiter-Glo ATP luminescence, 72 h; Potency, µM (titrated, usually from 46.1 µM), hits mostly cytotoxic; hit rate 1.4% among 400,000; AID 1347075; further: on the % scale 0 is the no-effect control and ±100 the full control effect; nearly all actives have a fitted effect of over 60% in size
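Multi-concentration cytotoxicity screen in KB-3-1 cells grown in DMEM lacking phenol red with 10% FBS. After 72 h at 37 °C with compound, ATP-dependent luminescence was recorded.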
KB-V1 MDR tox: KB-V1 MDR subline cytotoxicity | KB-V1 MDR cells viability, CellTiter-Glo, 72 h | Potency, µM (titrated, usually from 46.1 µM), most hits filed as cytotoxic | hit rate 3.4% among 400,000 | AID 1347076; further: on the % scale 0 is the no-effect control and ±100 the full control effect; nearly all actives have a fitted effect of over 60% in size
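Following 72 h at 37 degrees C with compound, KB-V1 cell viability was read by CellTiter-Glo luminescence, medium being phenol-red-free DMEM plus 10% FBS; concentration-response parameters came from normalized, curve-fitted qHTS data.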
ELG1 DNA repair: inhibitors of ELG1-dependent DNA repair in HEK293T cells; HEK293T ELG1-luciferase reporter, luminescence, 16 h; DNA damage induced by 5-fluorouridine; Potency, µM (top dose mostly 46.1 µM), for the others: at the highest dose activity change, negative = inhibition, hits mostly inhibitors; hit rate 2.3% among 330,000; AID 504467; further: on the % scale 0 is the no-effect control and ±100 the full control effect; nearly all actives have a fitted effect of over 55% in size
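Quantitative HTS, concentration-response format. 2,000 cells/well co-treated with 5-fluorouridine and compound, 16 hr in 5% CO2 at 37 °C; ONE-Glo luminescence read after 30 min.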
MCF10A rerep: DNA re-replication induction in MCF 10a cells; hit rate 2.9% among 350,000; Potency, µM (top dose mostly 46.1 µM), for inactives: at the top dose activity, positive = re-replication, most hits filed as activators; MCF 10A DNA re-replication, Hoechst nuclear intensity, 48 h; further: % of control where 0% means no effect; nearly all actives have a fitted effect of over 50% in size
SW480 rerep: induces DNA re-replication in SW480 colon adenocarcinoma cells. hit rate 1.8% among 340,000. AID 624297. SW480 DNA re-replication, Hoechst DNA content imaging, 48 h. Potency, µM (titrated, usually from 46.1 µM), without a hit: at the top dose re-replication activation, actives largely listed as activators; further: % of control where 0% means no effect; nearly all actives have a fitted effect of over 55% in size
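Per well, 250 cells were exposed to pinned compound for 48 hr. Nuclear DNA was visualised with Hoechst (40 min, 37 C) and total object intensity recorded by fluorescence scanning.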
An asterisk follows results filed as active; i = inactive; ? = inconclusive; . = no result given. Most compounds without a hit are left out; they make up all but 8.1% or so of the library. The call rests on the fitted dose curve; in most records, active means well fitted curve in the direction sought with a large enough effect; inconclusive means small, poorly fitted or top-dose-only effect, or another doubt; inactive means no such curve, though single readings can be large; an effect the other way counts as inactive or inconclusive. Potency means the concentration at half of the fitted maximal effect.

SMILES	KB-3-1 cytotox	KB-V1 MDR tox	ELG1 DNA repair	MCF10A rerep	SW480 rerep
O=c1[nH]c2ccccc2nc1-c1c[nH]c2ccccc12	i	i	?	24.8%	0.731µM*
O=C1NC(c2ccccc2)=C(c2ccccc2)C1=O	i	i	1.1%	-3.8%	-5.7%
Cc1[nH]n2c(=O)c3c(nc2c1-c1ccc(F)cc1)CCCC3	?	i	-9.9%	-8.9%	-3.3%
CN(Cc1ccccc1)C(=O)c1ccc(NC(=O)Cc2cccc(NC(=O)C3CCN(C(=O)C4CCCC4)CC3)c2)cc1	i	i	10.3µM*	-5.5%	-8.1%
CC1CCN(C(=O)c2cc3nc(-c4ccccc4)cc(-c4ccccc4)n3n2)CC1	i	i	?	16.4µM*	15.5%
CC12CCC(C(=O)Nc3ccc(Cl)cc3)([C@H](Br)C1=O)C2(C)C (stereo partly specified)	i	i	1.2%	-5.3%	-43.7%
CC[n+]1cccc(-c2nc3ccccc3s2)c1	?	i	-12.5%	-7.4%	-0.2%
Cc1cccc(N2CCN(C(=O)c3ccc4ncsc4c3)CC2)c1C	4.61µM*	?	19.8%	9.2µM*	10.3µM*
CCOC(=O)CSc1nc2cc(C(=O)OC)ccc2c(=O)n1CCN1CCOCC1	i	16.4µM*	-8.5%	1.4%	-3.1%
Cc1nc2ccc(S(=O)(=O)NCC(=O)N3CCCCC3)cc2s1	i	i	-3.6%	-3.4%	-0.7%
CCCOc1ncnc2c1[nH]c1ccccc12	?	?	?	?	-0.5%
Cc1ccc(NC(=O)c2cc([N+](=O)[O-])ccc2N2CCOCC2)cc1S(=O)(=O)N(C)C	i	i	?	-12.5%	3.5%
Cc1ccc2nc(NCC(N)=O)nc(-c3ccccc3)c2c1	i	i	0.0%	?	18.4µM*
COc1cc(SC)ccc1C(=O)Nc1cc(C)c(OCC(=O)N2CCOCC2)c(C)c1	i	?	14.6µM*	1.7%	8.8%
COCCn1c(SCc2nc3ccccc3c(=O)[nH]2)nc2ccccc2c1=O	i	?	-14.1%	0.3%	-7.0%
Cc1ccc(C(C)C)c(OCCNCCc2ccccc2)c1	i	i	?	13µM*	?
O=C(CSc1ccc(Cl)cc1)N1CCN(c2ccc([N+](=O)[O-])cc2Cl)CC1	?	16.4µM*	?	?	-4.5%
COc1ccc(Cl)cc1NC(=O)NCC1CCN(Cc2cc(C)ccc2C)CC1	?	23.1µM*	?	19.9%	19.0%
CCC1(C)Cc2nc3[nH]c(=S)n(-c4ccccc4)c(=O)c3cc2CO1 (stereo unspecified)	i	i	13.4%	-1.8%	?
O=C(N/N=C/C=C/c1ccccc1)c1ccncc1	i	i	?	-4.7%	-5.1%
O=C(Nc1ccc(F)cc1)c1nc(S(=O)(=O)Cc2ccccc2)ncc1Cl	5.17µM*	?	?	6.1%	3.8%
c1nc(N2CCCCCC2)c2[nH]cnc2n1	i	23.1µM*	?	16.3%	-6.2%
CCn1cc(C(=O)NCC(OC)OC)c(=O)c2cc(S(=O)(=O)N3CCCC3)ccc21	i	i	-16.2%	0.0%	-5.0%
Cc1cc(O)ccc1Nc1nc2ccccc2nc1Nc1ccc(O)cc1C	i	i	-22.5%	18.4µM*	?
CCn1c(Cn2nnc(-c3ccccc3)n2)nnc1SCC(=O)Nc1cccc(C(C)=O)c1	i	i	?	20.6µM*	?
SMILES	KB-3-1 cytotox	KB-V1 MDR tox	ELG1 DNA repair	MCF10A rerep	SW480 rerep
COc1ccc(/C=C2\SC(=O)N(CCCC(=O)Nc3cc(Cl)ccc3C(=O)O)C2=O)cc1	i	i	2.06µM*	4.5%	-3.7%
CC1CCCN(C(=O)COC(=O)c2ccc3[nH]c4c(c3c2)CCCC4)C1 (stereo unspecified)	i	i	?	19.2%	-4.8%
COc1cc(C(=O)N2CCN(c3ccccn3)CC2)cc(OC)c1OC	i	i	16.5%	-8.1%	-2.6%
OC(CN1CCc2ccccc2C1)c1ccccc1 (stereo unspecified)	i	i	0.9%	?	-19.8%
COCCN=C1NN=C(c2ccc(C)c([N+](=O)[O-])c2)CS1	?	i	?	-3.5%	-7.7%
Cc1ccc(S(=O)(=O)N2CCCCC2CCNC(=O)C(=O)NCc2ccccc2)cc1 (stereo unspecified)	3.66µM*	4.11µM*	-28.5%	?	6.51µM*
COc1cc(Nc2nc(-c3ccccc3)c3cc(C)ccc3n2)cc(OC)c1OC	?	20.6µM*	?	?	4.9%
C=C1C(=O)O[C@H]2C[C@]3(C)C([C@@H](OC(=O)/C(C)=C/C)[C@H]12)[C@](C)(O)CC[C@H]3O (stereo partly specified)	i	i	15.2%	-17.9%	18.0%
CCCCCCCCCCOC(=O)Cn1c(COc2ccccc2OC)[n+](C)c2ccccc21	?	i	?	5.8µM*	?
O=C(c1cc(F)ccc1F)C1CCCN(C(=O)c2ccc(F)cc2Cl)C1 (stereo unspecified)	i	11.6µM*	-3.9%	?	6.7%
CCOc1cc2[nH]c(=S)n(CC3CCCO3)c(=O)c2cc1OCC (stereo unspecified)	?	11.6µM*	?	?	0.1%
O=C(CN1CCN(c2ccccn2)CC1)Nc1ccc([N+](=O)[O-])cc1C(=O)Nc1ccccc1F	.	.	11.6µM*	27.3%	1.7%
Cc1ccc2c(c1)[C@H]1[C@H](CO2)[C@H](c2ccccc2)[C@]2(C)C(=O)Nc3cc(F)ccc3C(=O)N12	?	?	?	5.8µM*	?
COc1ccc(NC(=O)CCC(=O)Nc2nnc(C(C)C)s2)cc1Cl	i	?	?	3.1%	-36.7%
Cc1cnc(C(=O)OC(C(=O)Nc2cc(C(F)(F)F)ccc2Cl)c2ccccc2)cn1 (stereo unspecified)	i	i	10.3%	11.5%	0.6%
COc1ccc(/C=C(\C#N)c2nc(-c3ccc(Cl)c(Cl)c3)cs2)cc1OC	i	?	.	.	.
Cc1ccc(CNC(=O)c2cc3c(s2)-c2ccc(Cl)cc2SC3)cc1	i	i	.	.	.
O=C(N/N=C/c1cccc(F)c1)c1ccc(Cl)cc1	i	i	?	0.9%	4.0%
CCOc1ccc(C(=O)COC(=O)c2c(-c3ccccc3)noc2C)cc1	?	?	-25.4%	6.51µM*	?
COC(=O)c1ccc(C(=O)Nc2ccc3nc(-c4ccncc4)[nH]c3c2)cc1	i	i	-13.6%	7.6%	-3.2%
COCCCn1c(=NC(C)=O)c(C#N)cc2c(=O)n3cccc(C)c3nc21	i	i	-10.9%	18.4µM*	5.8µM*
